From PubChem
ANO1 activ: TMEM16A chloride channel activators or potentiators, primary screen, cell-based, HTS. Anoctamin-1 (Mus musculus), Q8BHY3. HEK293 TMEM16A/YFP-H148Q/I152L, iodide quench fluorescence; stronger effect = lower value. B-score at 10 µM. 340,000 tested, 0.3% active. AID 623877, 2012;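 active means fluorescence-ratio B-score plate-corrected deviation score at least 3 library SD below zero, with starting fluorescence score within 5 deviations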;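 further: channel opened by trigger with iodide after compound preincubation; score built on the fluorescence ratio of max minus min over baseline; more negative score means more quench and so TMEM16A activation or potentiation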
Target sequence (Q8BHY3 whole entry, looked up): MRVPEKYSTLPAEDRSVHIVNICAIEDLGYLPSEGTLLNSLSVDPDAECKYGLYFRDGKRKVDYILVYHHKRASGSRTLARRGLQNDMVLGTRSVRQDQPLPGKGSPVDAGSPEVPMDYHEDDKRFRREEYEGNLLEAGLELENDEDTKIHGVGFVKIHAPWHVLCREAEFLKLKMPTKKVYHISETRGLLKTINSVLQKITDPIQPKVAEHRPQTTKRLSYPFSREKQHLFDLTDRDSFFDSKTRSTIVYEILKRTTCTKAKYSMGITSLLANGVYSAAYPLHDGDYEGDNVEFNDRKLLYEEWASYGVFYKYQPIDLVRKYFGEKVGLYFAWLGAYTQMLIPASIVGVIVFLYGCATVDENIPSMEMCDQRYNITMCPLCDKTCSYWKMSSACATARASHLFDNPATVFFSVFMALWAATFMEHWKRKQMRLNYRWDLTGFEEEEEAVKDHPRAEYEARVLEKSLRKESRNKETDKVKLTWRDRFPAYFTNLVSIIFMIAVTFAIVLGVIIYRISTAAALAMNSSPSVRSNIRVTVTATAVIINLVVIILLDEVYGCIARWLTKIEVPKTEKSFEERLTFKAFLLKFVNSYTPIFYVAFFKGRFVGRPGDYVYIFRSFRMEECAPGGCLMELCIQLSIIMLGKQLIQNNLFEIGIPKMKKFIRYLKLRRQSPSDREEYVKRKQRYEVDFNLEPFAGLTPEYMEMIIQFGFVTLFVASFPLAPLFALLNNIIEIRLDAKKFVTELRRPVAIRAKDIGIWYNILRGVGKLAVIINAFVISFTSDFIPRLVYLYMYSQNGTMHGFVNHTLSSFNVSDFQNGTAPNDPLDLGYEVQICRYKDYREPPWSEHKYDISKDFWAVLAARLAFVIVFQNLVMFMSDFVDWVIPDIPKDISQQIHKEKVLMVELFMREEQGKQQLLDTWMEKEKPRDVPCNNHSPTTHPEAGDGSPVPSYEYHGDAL
ANO1 block: TMEM16A chloride channel inhibitors, primary screen, cell-based, HTS; Anoctamin-1 (Mus musculus), Q8BHY3; HEK293 TMEM16A/YFP iodide influx fluorescence, ionomycin; normalized B-score (activity score, 25-100; higher = stronger inhibition) at 10 µM; 310,000 tested, 1.2% active; AID 588511, 2011;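 active means ratio plate-corrected score three or more library SD toward inhibition, starting fluorescence score within five deviations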;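 further: score derived from kinetic fluorescence span divided by baseline fluorescence per well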
CHT block: inhibitors of human choline transporter CHT | AID 488975, 2010 | High affinity choline transporter 1 (Homo sapiens), Q9GZV3 | CHT-expressing cells, membrane potential dye, choline response; stronger effect = lower value | B-score at 10 µM | 310,000 tested, 0.86% active;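 active means B-score over 3 SD under the library average, and starting fluorescence ratio not unusually high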;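 further: choline stimulus applied at its EC90 after an EC20 pre-addition; B-score computed on integrated fluorescence ratio after choline addition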
CHT PAM: CHT positive allosteric modulators, primary screen, cell-based, membrane potential dye, choline EC20 | High affinity choline transporter 1 (Homo sapiens), Q9GZV3 | CHT-expressing cells; stronger effect = higher value; LV-AA mutant CHT in HEK293 cells | B-score at 10 µM | 310,000 tested, 0.49% active;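 active means initial fluorescence not abnormally high and integrated response B-score, plate-corrected, over 3 SD above library mean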
CHT inh conf: CHT inhibitors, confirmation, cell-based, membrane potential dye, duplicate; shares compounds with CHT block; CHT-expressing cells, choline membrane potential dye; LV-to-AA substituted CHT, HEK293 cells; CHT activity remaining % of control (stronger effect = lower value), % at 10 µM; 2,400 tested, 70% active;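 active means choline transporter activity left, mean of duplicates at 10 µM, below buffer-only control mean minus 3 SD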;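 further: depolarization triggered by choline at its EC90 following an EC20 pre-addition; 0% = hemicholinium-3 full block and 100% = buffer-only control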
HEK293 MPD ctr: membrane potential effects in parental HEK293, counter-screen for CHT inhibitor project, cell-based, membrane potential dye. 2,400 tested, 4% active. membrane potential ratio readout (active if shifted either direction beyond buffer ±3SD; no single direction) at 10 µM. choline response; active = decrease or increase beyond buffer ±3SD. shares compounds with CHT block;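 further: parental cells lack the transporter so any hit is non-specific; ratio is peak minus trough fluorescence over baseline after EC90 choline challenge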
Active calls of the source: *; i = inactive; · = no result shown. Sampled rows, rich in hits. Any-hit rate of the full collection: about 2.3%.

SMILES	ANO1 activ	ANO1 block	CHT block	CHT PAM	CHT inh conf	HEK293 MPD ctr
COC(=O)c1ccc2c(=O)n(CCN3CCOCC3)c(SCC(=O)Nc3ccc(OC)cc3OC)nc2c1	i	i	i	i	·	·
Cn1c(/C=C/N(Cc2ccccc2)c2ccccc2)c([N+](=O)[O-])c(=O)n(C)c1=O	i	i	-8.36*	i	49.5%*	i
O=C(NC(=S)NNC(=O)c1ccccc1O)c1ccccc1	i	i	i	i	·	·
O=S(=O)(c1ccc2ccccc2c1)N1CCN=C1SCc1cccnc1	i	i	-5.01*	i	i	i
CCCn1c(C)cc(=O)c2cc(NC(=O)c3ccccn3)ccc21	i	i	-5.1*	i	52.9%*	2.79*
CSc1nnnc2ccccc12	i	·	·	·	·	·
Cc1c([N+](=O)[O-])c(C(=O)NC2CCCCC2)nn1C	i	i	i	i	·	·
COCCCn1c(SCC(=O)Nc2sc3c(c2C#N)CCCC3)nnc1-c1ccncc1	i	i	-5.45*	i	62.2%*	i
COc1ccc(Cn2c(C)ccc2C)cc1	i	i	i	i	·	·
Cc1ccc(NC(=O)c2ccc(Cn3cc([N+](=O)[O-])cn3)cc2)c(C)c1	i	i	-5.16*	i	41.9%*	i
CC(C)(C)C(=O)Oc1cccc(Nc2ncnc3ccccc23)c1	i	25*	-5.01*	i	61.2%*	i
CC1CCN(S(=O)(=O)c2nnc(NC(=O)c3cccc(Cl)c3)s2)CC1	i	i	-6.56*	i	i	i
O=[N+]([O-])c1cc(Br)c(O)c(/C=N/Nc2nnnn2-c2cccc3ccccc23)c1	i	100*	-9.24*	i	33.2%*	i
Cc1ccccc1CC1(CO)CCCN(Cc2nc(-c3cccs3)oc2C)C1 (centres undefined)	i	i	-6.67*	i	i	i
CN(C)CC(=O)Nc1ccc(S(N)(=O)=O)cc1	i	i	i	i	·	·
COc1ccc(N=Cc2c(O)n(-c3ccc(OC)cc3)c(=O)c3ccccc23)cc1	i	i	i	i	·	·
N#C/C(C(N)=O)=c1/ccc2c(c1)N1C3=C(CCCC3)CC3CCCCC31N=2 (centres undefined)	·	i	-14.5*	i	22.8%*	i
Cc1cc(N/N=C/c2ccncc2)c([N+](=O)[O-])cc1[N+](=O)[O-]	i	i	i	i	·	·
O=C(Nc1ccccc1)c1cccc(S(=O)(=O)NC2CCCC2)c1	i	i	-5.17*	i	36.4%*	i
CCn1cc(C(=O)NCCCN2CCCC(C)C2)c(=O)c2cc(S(=O)(=O)N(C)C3CCCCC3)ccc21 (centres undefined)	i	i	-7.52*	i	25.3%*	2.68*
COc1ccc2[nH]c(=O)c(CN(Cc3nnnn3Cc3ccco3)C3CCCCC3)cc2c1	i	i	i	i	·	·
Cc1nc(SCC(=O)NCCc2ccccc2)nc(C)c1C	i	i	i	i	·	·
Cc1ccc2nc(N3C(=O)C(O)=C(C(=O)c4ccco4)C3c3ccc(C)o3)sc2c1 (centres undefined)	i	i	i	i	·	·
C=CCNC(=O)c1ccc(C2SCC(=O)N2Cc2ccccc2)cc1 (centres undefined)	i	i	-6.97*	i	70.0%*	i
Fc1ccc(COc2ccccc2C(=S)N2CCCC2)cc1	i	i	i	i	·	·
SMILES	ANO1 activ	ANO1 block	CHT block	CHT PAM	CHT inh conf	HEK293 MPD ctr
C[C@@H](NCCc1ccc(O)cc1)[C@@H](O)c1ccc(O)cc1	i	i	-4.95*	i	47.3%*	i
CCCCn1c(SCC(=O)NC2CCS(=O)(=O)C2)nc2ccccc2c1=O (centres undefined)	i	i	i	i	·	·
Cc1nnc(NC(=O)C2CC(=O)N(c3ccc4c(c3)OCCO4)C2)s1 (centres undefined)	i	·	·	·	·	·
O=[N+]([O-])c1ccc(O)c(CSc2nnnn2-c2ccccc2)c1	i	100*	-6.12*	i	29.9%*	i
CC(C)(C)NC(=O)NC(=O)CN1CCN(c2cccc(Cl)c2)CC1	i	i	-6.92*	i	47.3%*	i
Cc1cc(C2CCCCC2)n(O)c(=O)c1	i	i	i	i	·	·
CCCOc1ccc(C2C(C(=O)/C=C/c3ccco3)=C(O)C(=O)N2CCN2CCOCC2)cc1OC (centres undefined)	i	i	i	i	·	·
O=C(O)c1cc(N=Cc2c(O)c3ccccc3oc2=O)ccc1O	i	i	i	i	·	·
O=C(O)c1ccc(S(=O)(=O)N2CCC3(CC2)CC(=O)c2ccccc2O3)cc1	i	i	i	i	·	·
COC(=O)c1cc(OC)c(OC)cc1NC(=O)Nc1cccc(C(C)=O)c1	i	i	i	i	·	·
Cc1cc(C)n2c(SCC(=O)NC3CCCCC3C)nnc2n1 (centres undefined)	i	i	-5.39*	i	70.5%*	i
Cc1cc(C)cc(NC(=O)c2ccc(N3C(=O)C4CCCCC4C3=O)cc2)c1 (centres undefined)	i	i	-5.52*	i	64.6%*	i
CN(Cc1ccccc1)c1ncnc2ccc(Br)cc12	i	i	i	i	·	·
Nc1ccc(-c2ccc(N)cc2C(F)(F)F)c(C(F)(F)F)c1	i	i	-5.75*	i	50.7%*	i
O=C1c2ccccc2-c2nnc(-c3ccccc3)cc21	i	i	i	i	·	·
C=CC(=O)N=c1sc2ccccc2n1-c1ccccc1	i	i	-6.17*	i	37.2%*	i
Cc1cc(NS(=O)(=O)c2ccc(NC(=O)C(C(C)C)N3C(=O)c4ccccc4C3=O)cc2)nc(C)n1 (centres undefined)	i	i	i	i	·	·
CSc1nc(Nc2ccc(Cl)cc2)c(C#N)c(=O)[nH]1	i	i	-6.1*	i	i	i
CCCC1C(=O)N(Cc2ccccc2)C(=O)CC1C (centres undefined)	i	i	i	i	·	·
Cc1ccc(S(=O)(=O)N2CC(C)C(=O)CC2C)cc1 (centres undefined)	i	i	i	i	·	·
